Measured values from the supplement of paper PMC6331611.
± gives the standard deviation of the averaged measurements. In all, about 1,600 compounds were measured (“normalized intracellular growth (luminescence, IQM-normalized) in RAW264.7 macrophages”: median about 1, lowest 2% from about 0.43 on). The entries come from a sample that favours the lowest values as a whole.

Test system: Salmonella enterica serovar Typhimurium SL1344
Test: normalized intracellular growth (luminescence, IQM-normalized) in RAW264.7 macrophages (fraction of plate interquartile mean); higher = more bacterial growth (less inhibition)
Conditions: 10 µM

Compound	normalized intracellular growth (time point: T3 (3 h))	normalized intracellular growth (time point: Tfinal (~6 h))
CN1C[C@H](C(=O)N[C@]2(C)O[C@@]3(O)[C@@H]4CCCN4C(=O)[C@H](Cc4ccccc4)N3C2=O)C=C2c3cccc4[nH]cc(c34)C[C@H]21	1.03 ± 0.02	0.769 ± 0.38
N=C1NC(=O)N2CC12 (stereo not given)	1.051 ± 0.0073	0.853 ± 0.12
Oc1ccc(Cl)cc1	1.02 ± 0.017	1.13 ± 0.023
CC(O)CN1CCN(CC(=O)[O-])CCN(CC(=O)[O-])CCN(CC(=O)[O-])CC1.[Gd+3] (stereo not given)	0.946 ± 0.083	1.23 ± 0.098
O=C([O-])Cc1ccccc1.[Na+]	1.15 ± 0.043	0.699 ± 0.11
C#CC(C)(O)CC (stereo not given)	0.971 ± 0.038	0.758 ± 0.24
C=C/C=C\CC1=C(C)[C@@H](OC(=O)[C@@H]2[C@@H](/C=C(\C)C(=O)OC)C2(C)C)CC1=O.C=C/C=C\CC1=C(C)[C@@H](OC(=O)[C@@H]2[C@@H](C=C(C)C)C2(C)C)CC1=O	1.01 ± 0.014	0.938 ± 0.13
CCN1C[C@]2(COC)[C@H](O)C[C@H](OC)[C@@]34[C@@H]5C[C@@]6(O)[C@H](OC(=O)c7ccccc7)[C@@H]5[C@@](OC(C)=O)([C@@H]([C@H](OC)[C@H]23)[C@@H]14)[C@@H](O)[C@@H]6OC	0.971 ± 0.025	0.837 ± 0.045
O=[N+]([O-])OCC(CO[N+](=O)[O-])O[N+](=O)[O-]	1.01 ± 0.044	0.68 ± 0.22
CC[C@@H](C(=O)[C@@H](C)[C@@H](O)[C@H](C)[C@@H]1O[C@@H]([C@@H](CC)C(=O)O)CC[C@@H]1C)[C@H]1O[C@]2(C=C[C@@H](O)[C@]3(CC[C@@](C)([C@H]4CC[C@](O)(CC)[C@H](C)O4)O3)O2)[C@H](C)C[C@@H]1C	1.06 ± 0.083	0.73 ± 0.13
CCCCOC(=O)c1ccccc1C(=O)OCCCC	1.029 ± 0.01	1.11 ± 0.15
CCn1cc(C(=O)O)c(=O)c2cc3c(cc21)OCO3	0.923 ± 0.032	0.192 ± 0.011
CC[C@H]1[C@@H]2C[C@H]3[C@@H]4N(C)c5ccccc5[C@]45C[C@@H]([C@@H]2[C@H]5O)N3[C@@H]1O	1.07 ± 0.066	0.799 ± 0.035
Oc1ccc(Cl)cc1Cc1cc(Cl)ccc1O	1.03 ± 0.02	0.859 ± 0.13
CC(=O)[O][Hg][c]1ccccc1	0.575 ± 0.093	0.336 ± 0.15
CC[C@@H](c1cccc(O)c1)[C@@H](C)CN(C)C	1.09 ± 0.081	0.708 ± 0.38
OC[C@@H](O)[C@H]1O[C@@H]2O[C@H](C(Cl)(Cl)Cl)O[C@@H]2[C@H]1O	1.01 ± 0.039	1.07 ± 0.077
C[CH2][Hg][S]c1ccccc1C(=O)[O-].[Na+]	0.4 ± 0.083	0.819 ± 0.26
Oc1cc(Cl)ccc1Oc1ccc(Cl)cc1Cl	0.343 ± 0.083	0.256 ± 0.12
CC([C@H](O)c1ccccc1)N(C)C (stereo not given in full)	0.977 ± 0.096	1.08 ± 0.12
